Data: PubChem BioAssay AID1159580 (chemical genetic matrix, 2015)
The campaign covered roughly 5,500 compounds. About 2,000 (36%) were called active. Inconclusive results (about 18%) are left out. No stated cut-off is given here; in the data, active means normalized growth mostly below about 0.91 (no sharp cut-off); inconclusive means no clear call, values can overlap the other calls; inactive means mostly above about 0.92. The list shows a part of the results.

Test: chemical genetic growth profiling, strain panel (AID 1159580);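 further: tested at 20 µM; growth read once vehicle control cultures reached saturation at 30 °C; 1 = growth at the plate median or of vehicle wells; lower values mean less growth of the strain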
Settings: S. cerevisiae deletion strains, growth OD

Measured: normalized growth

CCN1CCC[C@H]1CNC(=O)c1cc(S(N)(=O)=O)ccc1OC
inactive: locus YAL013W, strain DEP1, hits give low values 1.02 | locus YAL040C, strain CLN3, hits give low values 1.07 | locus YCL061C, strain MRC1 (second series), hits give low values 1.01 | locus YDR150W, strain NUM1, hits give low values 1.01 | locus YDR363W, strain ESC2, hits give low values 1.03 | locus YER002W, strain NOP16, hits give low values 1.02 | locus YGR078C, strain PAC10, hits give low values 1.02 | locus YGR229C, strain SMI1, hits give low values 1.02 | locus YMR307W, strain GAS1, hits give low values 0.997 | locus YNL128W, strain TEP1, hits give low values 0.995 | locus YNL153C, strain GIM3, hits give low values 1.02 | locus YNL175C, strain NOP13, hits give low values 1 | locus YNL197C, strain WHI3, hits give low values 1.01 | locus YNL224C, strain SQS1, hits give low values 1.01 | locus YOR083W, strain WHI5 (second series), hits give low values 1.01 | locus YPL055C, strain LGE1, hits give low values 1.01
